Reference: PubChem BioAssay (NCI)
Several values for one entry are separate records, joined by “and”; a condition that tells them apart may be missing. Identical values can stand only once. The panel holds about 83,000 compounds, 20% with a hit somewhere; the sample as a whole holds those more often.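 For each line, cells grew in 96-well plates with the test compound present at a single concentration for 48 hours.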 The source holds several records for some structures; these can differ, active in one and inactive in another. Activity calls are given as the source filed them. The calls were made as follows: active = growth percent below 10; inactive = the rest.

test system: MDA-MB-468 breast; assay: NCI-60 one-dose screen, 48 h (100 = growth as untreated, 0 = no growth, -100 = all killed); settings: 10 µM unless noted

SMILES | growth
CC(C)C(=O)OCCOc1ccc(C(C)(C)C)cc1 | 102% (inactive)
CNC(=O)c1ccccc1Oc1nc(Nc2cc(OC)c(OC)c(OC)c2)ncc1Br | 49.6% (inactive)
O=C(Cc1ccccc1)NC(c1ccc(Cl)cc1)c1c(O)ccc2ccccc12 (stereo not given) | 7.01% (active)
CCCCC[C@H]1CC=C2C(=O)C=C[C@@H]2CC=CCCCC(=O)O[C@@H](CCCCC)CC=C2C(=O)C=C[C@@H]2CC=CCCCC(=O)O[C@@H](CCCCC)CC=C2C(=O)C=C[C@@H]2CC=CCCCC(=O)O1 | 7.64% [8.75 µM] (active)
COc1cc2oc3cc(C)oc(=O)c3c2cc1OC | 91% (inactive)
COC(=O)[C@@H](NC(=O)NC(=O)NC(=O)CI)C(C)C | 71.6% (inactive)
C[C@@H](C[C@H](CCOCc1cccnc1)c1ccccc1)c1cc2ccccc2o1 | 99.5% (inactive)
CN(C)CC(C)(CN(C)C)C(=O)/C=C/c1c(Cl)cccc1Cl | -82.6% (active)
COC(=O)C1CN(S(=O)(=O)/N=C2\NC(=O)NC2=C(Cl)Cl)C1 | 72.5% (inactive)
COC1=CC(=O)C(OC)=C(O)C1=O | 91.8% (inactive)
O=C1OCC2=C1C(c1ccncc1)c1cc3c(cc1N2CCO)OCO3 (stereo not given) | 96.3% (inactive)
CN1CCN(c2ccc(NC(=O)c3nc4ccc5[nH]ncc5c4c4c3CCCC4)cc2C(F)(F)F)CC1 | 44% (inactive)
C=CCSC1=NC2C(N(CC)C(=O)N2CC)N1/N=C/C=C/c1ccccc1OC (stereo not given) | 29.6% (inactive)
COc1cccc2c1[C@H](OC)[C@]13O[C@@]1(C2=O)[C@H](O)[C@H](C)[C@@](O)(C(=O)[C@@H]1O[C@H]1C)[C@@H]3O | -40.5% (active)
CCCCCCCCCCCCCC(=S)NCCCC[C@H](NC(=O)OCc1ccccc1)C(=O)Nc1ccccc1 | 27.1% (inactive)
O=C(Nc1ccc(F)cc1)c1cc(-c2ccc(F)cc2F)ccc1O | -7.21% (active)
CCS(=O)(=O)N1CCN(c2ccc(Nc3ncc(C(N)=O)c(NC4CC4)n3)cc2)CC1 | 42.2% (inactive)
O=C(Nc1cccc(-n2cc(-c3ccncc3)c(-c3ccc(O)c(Cl)c3)n2)c1)Nc1cccc(C(F)(F)F)c1 | 18.5% (inactive)
COc1ccc(-c2ncnc3c2ncn3C/C=C/CCl)cc1 | -3.89% (active) and 61.5% (inactive)
CCCCCCCCCCCCCCCCCC1=NCCN1C(=O)OCCO | -67.1% (active)

SMILES | growth
CN1CCN(C(=O)[C@]23CCC(C)(C)C[C@@H]2C2=CC[C@@H]4[C@@]5(C)Cc6c([nH]c7ccccc67)C(C)(C)[C@@H]5CC[C@@]4(C)[C@]2(C)CC3)CC1 | 98% (inactive)
COc1ccccc1NC(=O)C1CC(c2ccc(F)cc2)=NO1 (stereo not given) | 99.7% (inactive)
Cc1cccc2c1C[C@@]1(C2=O)C(c2ccc(C(C)(C)C)cc2)=NOS1=O (stereo not given in full) | 88.2% (inactive)
COc1ccc(-n2cc(-c3ccccc3)c3c(SCC(=O)N/N=C/c4ccc([N+](=O)[O-])cc4)ncnc32)cc1 | 98% (inactive)
CC(C)(C)NC(C1=CC(C)(C)c2ccccc2C1=O)c1ccccc1 (stereo not given) | -100% (active)
COc1cc(/C=C/C(=O)c2ccc(Nc3ncnc4cc(OC)c(OC)cc34)cc2)cc(OC)c1 | 101% (inactive)
O=c1[nH][nH]c(=O)c2cc([N+](=O)[O-])ccc12 | 109% (inactive)
COc1ccc2[nH]cc(/C=C3/C(=O)Nc4ccc(Cl)cc43)c2c1 | -10.9% (active)
O=C(NC(=S)Nc1cccc(NC(=S)NC(=O)c2ccccc2)c1)c1ccccc1 | 98.5% (inactive)
CCOC(=O)c1c(NC(=O)c2ccccc2)sc2c(O)c(CN(CC)CC)ccc12 | -2.82% (active)
COc1cc2ncnc(NC3CCC(O)CC3)c2cc1OC (stereo not given) | 96.7% (inactive)
Cc1cc(NN=C(c2ccc(O)cc2)c2ccc(O)cc2)c([N+](=O)[O-])cc1[N+](=O)[O-] | 92.8% (inactive)
COc1cc(/C=C/C(=O)/C=C/c2ccc(-n3ccnc3C)cc2)ccc1O | 24.4% (inactive)
Nc1ncc(-c2ccc3ncnc(Nc4cncc(Cl)c4)c3c2)cn1 | 7.6% (active)
CCCN1C2CCC1/C(=C\c1ccc(OC)cc1)C(=O)/C2=C/c1ccc(OC)cc1 | 55.9% (inactive)
COc1ccc(C2C(C#N)=C(N)Oc3c2sc2ccc(C)cc32)cc1 (stereo not given) | -13.2% (active)
O=C(/C=C/c1cccc(O)c1)c1ccc(O)cc1 | 40.9% (inactive)
O=C(Nc1ccc(-n2ccc3c(NC(=O)c4ccccc4)nccc32)cc1)Nc1cccc(C(F)(F)F)c1 | 15.5% (inactive)
COC(=O)CCCNS(=O)(=O)c1cc(C(=O)Nc2ccc(NC(=O)c3cc(S(=O)(=O)NCCCC(=O)OC)c(O)c(O)c3O)cc2)c(O)c(O)c1O | 98.7% (inactive)
COc1ccc(/C=N/NC(=O)Cn2c(-c3ccc(S(C)(=O)=O)cc3)nc3cc(Cl)ccc32)cc1 | -18.5% (active)
